Measured values taken from PubChem BioAssay (Tox21).
Inconclusive results are not listed. Activity calls are given as the source filed them. Unless noted, calls come from the whole dose curve; as a rule, active = well fitted curve in the direction sought with a large enough effect in the repeat runs; inconclusive = weak or mixed curves; inactive = no such curve, though single readings can be large; an effect the other way counts as inactive or inconclusive.

Assays:
[1] = qHTS assay for small molecule agonists of the p53 signaling pathway (AID 651631; calls by dose curve; note: nearly all actives have a fitted effect of over 15% in size)
Procedure, shortened: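 Agonist mode screen using a stably integrated beta-lactamase gene under p53 response elements in HCT-116 cells. Compound exposure lasts 16 h at 37 °C; fluorescence intensity is measured following 2 h FRET substrate loading.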

[2] = qHTS assay for small molecule agonists of the p53 signaling pathway - cell viability (AID 651633; calls by dose curve;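 note: p53RE-bla HCT reporter cells with a stable beta-lactamase p53 reporter; series mostly up to about 83 µM; nearly all actives have a fitted effect of over 30% in size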)
Procedure, shortened: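 p53RE-bla cells were treated with compound for 16 hours at 37 C. Cytotoxicity was then measured as CellTiter-Glo luminescence after 30 min at room temperature.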

[3] = qHTS assay for small molecules that induce genotoxicity in human embryonic kidney cells expressing luciferase-tagged ATAD5 - cell viability (AID 651634; calls by dose curve; note: nearly all actives have a fitted effect of over 25% in size)
Procedure, shortened: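 Here HEK293T cells with the ATAD5 luciferase reporter are incubated with test compounds for 15.5 hr, and cytotoxicity is then gauged by measuring protease activity in live cells using fluorescence.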

[4] = qHTS assay for small molecule disruptors of the mitochondrial membrane potential - cell viability (AID 720634; calls by dose curve;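 note: human HepG2 liver cancer cells; series mostly up to about 83 µM; nearly all actives have a fitted effect of over 20% in size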)
Procedure, shortened: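 Viability of HepG2 cells is scored from ATP content by luminescence; cells are exposed to compound for 1 hr at 37 C and 5% CO2, then dosed with m-MPI dye before the CellTiter-Glo reagent.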

[5] = qHTS assay for small molecule disruptors of the mitochondrial membrane potential (AID 720635)
Procedure, shortened: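 HepG2 cells exposed to compound 1 hr at 37C, then Mito-MPS dye 30 min. Ratio read of aggregate (540/590 nm) versus monomer (490/535 nm) fluorescence.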

[6] = qHTS assay to test for compound auto fluorescence at 590 nm (red) in HepG2 cells (AID 720674)
Procedure, shortened: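 Fluorescence at 590 nm emission following 540 nm excitation was recorded from HepG2 wells one hour after compound transfer, with DMSO-only wells as vehicle and Rose Bengal sodium equivalency as the scale.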

[7] = qHTS assay to test for compound auto fluorescence at 535 nm (green) in HepG2 cells (AID 720675)
[8] = qHTS assay to test for compound auto fluorescence at 460 nm (blue) in HEK293 cells (AID 720678)
Procedure, shortened: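 Triamterene serves as the blue fluorophore standard. Compound signal at 405/460 nm is read in HEK293 wells (2,000 cells, 10% dialyzed FBS) after overnight treatment at 37C.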

[9] = qHTS assay to test for compound auto fluorescence at 590 nm (red) in HEK293 cells (AID 720679)
Procedure, shortened: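 We plated HEK293 cells in 10% dialyzed FBS medium, let them adhere for 4-5 hr, then added 23 nL compound. Overnight at 37C and 5% CO2 preceded fluorescence measurement at 540/590nm.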

[10] = qHTS assay to test for compound auto fluorescence at 535 nm (green) in HEK293 cells (AID 720680)
[11] = qHTS assay to test for compound auto fluorescence at 460 nm (blue) in HEK293 cell free culture (AID 720681)
Procedure, shortened: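 Compounds were added to cell-free DMEM with 10% FBS and fluorescence read directly. The blue channel used 405 nm excitation and 460 nm emission, with triamterene as the reference fluorophore.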

[12] = qHTS assay to test for compound auto fluorescence at 535 nm (green) in HEK293 cell free culture (AID 720682)
Procedure, shortened: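 No cells present: wells hold DMEM supplemented with 10% FBS, into which compound or vehicle is pinned. Green emission is then recorded (485 nm excitation, 535 nm emission) and scaled to fluorescein.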

[13] = qHTS assay to test for compound auto fluorescence at 590 nm (red) in HEK293 cell free culture (AID 720683)
Procedure, shortened: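 Cell-free wells of DMEM with 10% FBS received compound, and intrinsic fluorescence was read at excitation/emission 540/590 nm. Values expressed as equivalence to Rose Bengal sodium.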

[14] = qHTS assay to test for compound auto fluorescence at 590 nm (red) in HepG2 cell free culture (AID 720684)
Procedure, shortened: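 Rose Bengal sodium served as the reference for red signal. Test compounds were dispensed into serum-containing MEM (10% FBS) without cells, and plates were read at 540/590 nm.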

[15] = qHTS assay to test for compound auto fluorescence at 460 nm (blue) in HepG2 cell free culture (AID 720685)
Procedure, shortened: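 Cell-free plates of MEM plus 10% FBS received 23 nL compound or DMSO vehicle; blue-channel (405/460 nm) intensity scored against triamterene as reference fluorophore.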

[16] = qHTS assay to test for compound auto fluorescence at 535 nm (green) in HepG2 cell free culture (AID 720686)
[17] = qHTS assay to test for compound auto fluorescence at 460 nm (blue) in HepG2 cells (AID 720687)
Procedure, shortened: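 HepG2 cells in MEM with 10% FBS, attached overnight at 37 C, were exposed to compound or DMSO for 1 hr at 37 C, 5% CO2. Blue fluorescence was read at 405/460 nm, with triamterene as reference fluorophore.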

[18] = qHTS assay for small molecules that induce genotoxicity in human embryonic kidney cells expressing luciferase-tagged ATAD5 (AID 651632); note: nearly all actives have a fitted effect of over 15% in size
Procedure, shortened: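 DMSO vehicle served as the control. HEK293T reporter cells, 16 hr at 37C, then 30 min Amplite at room temperature; ATAD5 induction is measured as luciferase activity.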

[19] = biological target: Glucocorticoid receptor (Homo sapiens) (UniProt P04150); test: qHTS assay to identify small molecule agonists of the glucocorticoid receptor (GR) signaling pathway (AID 720691; active = well fitted activation curve with a large enough effect in the signal ratio in the repeat runs, not every such curve was filed as active; the % refers to the signal ratio)
Procedure, shortened: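 Compounds in DMSO, alongside positive controls, were added to GR-bla HeLa reporter cells and incubated 18 h at 37 C; GRE-driven beta-lactamase was detected by fluorescence after 2 h with FRET substrate at room temperature.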

[20] = biological target: Glucocorticoid receptor (Homo sapiens) (UniProt P04150); test: qHTS assay to identify small molecule antagonists of the glucocorticoid receptor (GR) signaling pathway (AID 720692; active = well fitted inhibition curve with a large enough effect in the signal ratio in the repeat runs, not every such curve was filed as active; the % refers to the signal ratio)
Procedure, shortened: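 In a 1536-well cell format, compounds were added 4 h after seeding GR-bla HeLa cells, together with dexamethasone at 5 nM final; reporter activity was measured by FRET-substrate fluorescence following 18 h at 37 C.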
% is set by controls: 0 for no effect and ±100 for the full control effect.

Chain of Glucocorticoid receptor (Homo sapiens) (P04150 whole entry, looked up): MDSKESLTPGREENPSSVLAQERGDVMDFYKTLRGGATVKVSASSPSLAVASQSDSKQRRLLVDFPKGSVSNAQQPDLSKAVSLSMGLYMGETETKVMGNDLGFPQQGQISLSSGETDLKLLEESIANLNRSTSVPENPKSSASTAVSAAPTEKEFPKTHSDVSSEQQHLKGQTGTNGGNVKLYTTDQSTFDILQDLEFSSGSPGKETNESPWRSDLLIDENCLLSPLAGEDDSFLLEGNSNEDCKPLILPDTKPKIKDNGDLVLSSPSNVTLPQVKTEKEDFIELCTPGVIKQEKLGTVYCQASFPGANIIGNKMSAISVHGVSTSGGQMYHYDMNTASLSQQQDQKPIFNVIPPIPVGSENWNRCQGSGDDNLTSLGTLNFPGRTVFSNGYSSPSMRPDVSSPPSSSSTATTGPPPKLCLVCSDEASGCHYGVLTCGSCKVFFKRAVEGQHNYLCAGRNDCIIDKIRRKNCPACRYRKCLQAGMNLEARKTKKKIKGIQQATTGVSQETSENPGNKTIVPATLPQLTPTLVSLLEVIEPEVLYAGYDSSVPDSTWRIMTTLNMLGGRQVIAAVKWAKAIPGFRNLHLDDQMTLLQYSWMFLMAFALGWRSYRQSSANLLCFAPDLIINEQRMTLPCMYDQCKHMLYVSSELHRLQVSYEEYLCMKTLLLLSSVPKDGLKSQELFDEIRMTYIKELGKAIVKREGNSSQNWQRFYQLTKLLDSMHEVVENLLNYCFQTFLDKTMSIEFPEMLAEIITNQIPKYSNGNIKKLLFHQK

COC(=O)C(C)O (stereo not given)
inactive: Potency [1] | Potency [2] | Potency [3] | Potency [4] | Potency [5] | outcome [6] | outcome [7] | outcome [8] | outcome [9] | outcome [10] | outcome [11] | outcome [12] | outcome [13] | outcome [14] | outcome [15] | outcome [16] | outcome [17]

OC[C@H]1O[C@@H](O[C@H]2[C@H](O)[C@@H](O)[C@H](O)O[C@@H]2CO)[C@H](O)[C@@H](O)[C@H]1O
inactive: Potency [1] | Potency [18] | Potency [2] | Potency [3] | outcome [6] | outcome [7] | outcome [8] | outcome [9] | outcome [10] | outcome [12] | outcome [14] | outcome [15] | outcome [16] | outcome [17] | Potency [19] | Potency [20]

CCC(=O)Nc1ccc(O)cc1
inactive: Potency [1] | Potency [18] | Potency [2] | Potency [3] | outcome [6] | outcome [8] | outcome [10] | outcome [12] | outcome [14] | outcome [15] | outcome [16] | outcome [17] | Potency [19] | Potency [20]

COc1cc(Cl)ccc1Cl
inactive: Potency [1] | Potency [18] | Potency [2] | Potency [3] | Potency [4] | outcome [6] | outcome [8] | outcome [9] | outcome [10] | outcome [11] | outcome [12] | outcome [13] | outcome [15] | outcome [17] | Potency [19] | Potency [20]

Cc1c(-c2ccccc2)oc2c(C(=O)OCCN3CCCCC3)cccc2c1=O
inactive: Potency [1] | Potency [18] | Potency [2] | Potency [4] | fluorescence, relative to Rose Bengal [6] 0.822% [at 18.6 µM] | fluorescence, % of fluorescein control [7] 0.273% [at 18.6 µM] | fluorescence, % of triamterene [8] -0.209% [at 18.6 µM] | fluorescence, % of fluorescent control [9] 0.0102% [at 18.6 µM] | fluorescence, % of fluorescein [10] -0.0807% [at 18.6 µM] | fluorescence, % of fluorescent control [11] 0.0764% [at 18.6 µM] | activity change [12] -0.0846% [at 18.6 µM] | fluorescence, % of fluorescent control [13] -0.0474% [at 18.6 µM] | fluorescence, % of Rose Bengal [14] -0.137% [at 18.6 µM] | fluorescence, % of fluorescent control [15] -0.115% [at 18.6 µM] | fluorescence, % of fluorescein control [16] 0.0304% [at 18.6 µM] | fluorescence, % of fluorescent control [17] -0.0666% [at 18.6 µM] | Potency [19] | Potency [20]

COC(=O)N[C@H](C(=O)N[C@@H](Cc1ccccc1)[C@@H](O)CN(Cc1ccc(-c2ccccn2)cc1)NC(=O)[C@@H](NC(=O)OC)C(C)(C)C)C(C)(C)C
inactive: Potency [1] | Potency [18] | Potency [2] | Potency [3] | outcome [6] | outcome [7] | outcome [8] | outcome [9] | outcome [10] | outcome [11] | outcome [12] | outcome [13] | outcome [14] | outcome [15] | outcome [16] | outcome [17] | Potency [19] | Potency [20]

C=C(C)C(=O)OCCOP(=O)(O)O
inactive: Potency [1] | Potency [18] | Potency [2] | Potency [3] | Potency [5] | outcome [6] | outcome [7] | outcome [8] | outcome [9] | outcome [11] | outcome [12] | outcome [13] | outcome [14] | outcome [15] | Potency [19] | Potency [20]

O=C(O)c1ccccc1Nc1cc(Cl)ccc1C(=O)O
inactive: Potency [1] | Potency [2] | Potency [3] | Potency [4] | outcome [6] | outcome [7] | outcome [8] | outcome [9] | outcome [10] | outcome [11] | outcome [12] | outcome [13] | outcome [17] | Potency [19] | Potency [20]
